From PubChem
APEX1 inh: APE1 (human) endonuclease inhibition | P27695 | recombinant APE1, TAMRA/BHQ-2 abasic DNA cleavage fluorescence | Potency, µM (highest dose often 65.8 µM), for the others: top-dose activity change, negative = inhibition, actives largely listed as inhibitors | 350,000 tested, 0.35% active;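 also: plate controls were vehicle for no effect and reference inhibitor for full effect; nearly all actives have a fitted effect of over 55% in size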
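APE1 at 0.75 nM final was preincubated with compound 15 min at room temperature, then 50 nM double-stranded THF abasic-site substrate (5'-TAMRA/3'-BHQ-2) was added. Fluorescence (ex 525/em 598 nm) was read kinetically; third-minus-first read gave activity.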
GLS inhibitor: inhibitors of human glutaminase (GLS) | O94925 | Potency, µM (series often up to 45.5 µM), for inactives: top-dose activity change, negative = inhibition, most hits filed as inhibitors | GLS enzymatic activity, qHTS titration | 410,000 tested, 0.21% active
Target sequence (O94925 whole entry, looked up): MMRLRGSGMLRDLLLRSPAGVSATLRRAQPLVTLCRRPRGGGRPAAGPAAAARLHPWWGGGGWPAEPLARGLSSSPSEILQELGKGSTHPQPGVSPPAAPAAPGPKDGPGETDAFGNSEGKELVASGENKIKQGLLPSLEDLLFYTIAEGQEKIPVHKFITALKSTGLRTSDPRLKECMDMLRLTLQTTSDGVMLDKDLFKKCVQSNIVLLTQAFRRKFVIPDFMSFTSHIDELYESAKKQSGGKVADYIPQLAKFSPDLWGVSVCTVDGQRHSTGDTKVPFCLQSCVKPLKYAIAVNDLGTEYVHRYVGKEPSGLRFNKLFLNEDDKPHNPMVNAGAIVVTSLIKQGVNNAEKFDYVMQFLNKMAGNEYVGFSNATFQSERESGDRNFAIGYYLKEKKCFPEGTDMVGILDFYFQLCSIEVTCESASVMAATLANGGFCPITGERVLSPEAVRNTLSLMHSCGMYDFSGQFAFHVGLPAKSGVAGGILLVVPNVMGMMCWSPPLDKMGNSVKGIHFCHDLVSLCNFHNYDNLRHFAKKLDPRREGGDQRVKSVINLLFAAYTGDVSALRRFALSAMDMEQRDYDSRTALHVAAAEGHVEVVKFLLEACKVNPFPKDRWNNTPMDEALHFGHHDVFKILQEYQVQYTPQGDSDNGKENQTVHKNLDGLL
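Two-point fluorescence kinetic (t0, 30 min RT) for hKGA; glutamate detected via glutamate oxidase–HRP–Amplex Red. Substrate: 1 mM L-glutamine solution; buffer 45 mM KH2PO4, pH 8.2.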
RECQ1 inh: blocks DNA unwinding by human RECQ1. RECQ1 DNA unwinding, red fluorescence kinetic read. Potency, µM (doses to about 57.3 µM), inactives show top-dose activity, negative = inhibition, most hits filed as inhibitors. 240,000 tested, 0.54% active. AID 2549. P46063;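 also: plate controls were vehicle for no effect and no enzyme for full effect; nearly all actives have a fitted effect of over 30% in size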
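RECQ1T1 50 nM; forked duplex (20 bp + 30-nt ss tails) 200 nM, ATP 2 mM final; pH 8.0, 2 mM MgCl2, 2.5 ug/ml poly(dI-dC); 15 min compound preincubation; discontinuous kinetic read over 2 h at RT.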
BLM helicase inh: Bloom syndrome helicase (human) inhibition. P54132. recombinant BLM DNA unwinding, fluorescence dequenching. Potency, µM (top dose mostly 56.1 µM), inactives show top-dose activity change, negative = inhibition, most hits filed as inhibitors. 350,000 tested, 0.2% active. AID 2528;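 also: plate controls were vehicle for no effect and no enzyme for full effect; nearly all actives have a fitted effect of over 35% in size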
PGK inhibitor: blocks T. brucei phosphoglycerate kinase; PGK/GAPDH coupled, Kinase-Glo luminescence, 60 min; P07378; AID 602233; 380,000 tested, 0.043% active; Potency, µM (doses to about 57.5 µM), inactives show top-dose activity change, negative = inhibition, most hits filed as inhibitors; also: nearly all actives have a fitted effect of over 60% in size
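Recombinant glycosomal PGK reaction used 1,3-bisphosphoglycerate generated in-well by GAPDH (100nM final) in 100mM TEA pH 7.6, 5mM MgCl2, 0.01% Tween-20. After 60 minutes at room temperature, ATP was read by Kinase-Glo Plus luminescence end-point.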
TDP1 inh: inhibitors of human tyrosyl-DNA phosphodiesterase TDP1; Q9NUW8; Potency, µM (top dose mostly 130 µM), for the others: at the highest dose activity change, negative = inhibition, usual class: inhibitors; recombinant TDP1, AlphaScreen DNA substrate cleavage; 350,000 tested, 0.28% active; also: nearly all actives have a fitted effect of over 40% in size
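E. coli-derived human Tdp1, 1 nM final. Cpd preinc 15 min RT; substrate 15 nM final, 5 min RT; AS bead mix 10 ug/ml final, 10 min RT. Signal loss = tyrosine-FITC cleavage. No-enzyme wells = max signal.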
Starred values were filed as active, the others as inactive; i = inactive; ? = inconclusive; · = no result shown; ! = not active in a repeat; [ ] = dose if it differs, or a comment. The list is not random: actives were taken first. Their share in the collection is about 0.85%. Calls follow the shape of the dose curve; as a rule, active = well fitted curve in the direction sought with a large enough effect; inconclusive = small, poorly fitted or top-dose-only effect, or another doubt; inactive = no such curve, though single readings can be large; an effect the other way counts as inactive or inconclusive. Unless noted, % is scaled to controls: 0 for no effect and ±100 for the full control effect; potency is read from the fitted curve at half-maximal effect.

SMILES	APEX1 inh	GLS inhibitor	RECQ1 inh	BLM helicase inh	PGK inhibitor	TDP1 inh
ClCC1CSC(=NC23CC4CC(CC(C4)C2)C3)O1 (configuration not stated)	1.6%	3.3%	11.9%	-4.7%	0.6%	0.0%
O=C(NCc1cccnc1)c1ccc(NS(=O)(=O)c2ccc(F)cc2)cc1	29.4%	13.6%	·	-0.3%	7.5%	4.2%
Nc1nc(-c2ccccc2)c(N=Nc2cccc3ccccc23)s1	?	-5.1%	35.5µM*	-14.6%	-3.1%	10.8%
COC(=O)c1cc(O)c(O)c(O)c1	14.1µM*	1.9%	-0.5%	0.8%	2.7%	·
Cc1cc(N)c2ccccc2[n+]1CCCCCCCCCCCCCC[n+]1c(C)cc(N)c2ccccc21	-9.1%	·	31.6µM*	·	·	23.9%[56.1 µM]
C(=Nc1ccc(N2CCOCC2)cc1)c1c[nH]c2ccccc12	-6.7%	11.2µM*	4.4%	-2.7%	7.8%	·
Cc1c(NC(=O)c2cc(-c3ccc(Cl)c(Cl)c3)on2)c(=O)n(-c2ccccc2)n1C	3.5%	15.8µM*!	·	-0.3%	-3.5%	-5.9%
Cn1c(SCC(=O)Nc2ccc3nc(SCC(=O)NC4CC4)sc3c2)nnc1-c1ccccc1	4.1%	2.4%	-12.6%	-3.3%	7.1%	-4.4%
CC(C)n1c(SCC(=O)Nc2nncs2)nnc1-c1ccco1	13.4µM*	121.8%	·	-20.5%	-25.2%	11.2µM*
CC/C(=N\Nc1ccnc2cc(Cl)ccc12)c1ccc(O)cc1	-6.6%	24.2%	·	-3.4%	-7.2%	·
O=C(OCC#CCSc1nnc(-c2cccc3ccccc23)o1)c1sccc1Cl	·	·	·	·	·	-0.7%
CC(C)(C)n1ncc2c(=O)n(Cc3ccc(F)cc3F)cnc21	-1.8%	·	·	·	·	·
O=C(O)C1Nc2c(C(=O)N3CCOCC3)cccc2C2C=CCC12 (configuration not stated)	?	2.51µM*	-16.9%	-2.0%	?	·
COc1cccc(CC(=O)N2CCc3nc(-c4ccc(OC)cc4C)c4c(c3C2)CO[C@@H](c2ccccc2)C4)c1	-3.3%[12.4 µM]	·	-5.7%[11.5 µM]	-0.2%[12.4 µM]	·	7.7%[12.3 µM]
CC1(C)CC(=O)C(N=Nc2cc(S(=O)(=O)N3CCOCC3)ccc2Cl)=C(O)C1	10µM*	-0.2%	-9.2%	-18.0%	7.5%	?
CCCCCC/C(C)=C1/SC(=S)NC1=O	-1.9%	20.7%	-3.3%	-8.0%	-16.3%	-1.0%
CC1CCCC(C)N1C(=O)COC(=O)/C=C/c1ccc(Br)o1 (configuration not stated)	-45.0%	-10.9%	·	·	?	11.2µM*
O=Nc1c(-c2c(O)[nH]c3cc(Br)ccc23)[nH]c2ccccc12	-10.5%	3.1%	28.2µM*	-16.0%	-5.7%	23.6%[56.1 µM]
O=C(O)c1cccc(-n2cccc2/C=C\[N+](=O)[O-])c1	12.6µM*	103.3%	-28.1%	5.7%	-27.9%	·
NCCCCCCNc1nc2c(N)ncnc2n1[C@@H]1O[C@@H]2COP(=O)(O)O[C@H]2[C@H]1O	?	·	-1.4%	-0.6%	·	-12.1%
O=C1c2ccccc2C(=O)c2c1cccc2N(CCO)CCO	6.7%	-0.6%	·	-5.9%	-22.1%	·
Cc1nc(SCC(=O)Nc2ccc(OCc3ccccc3)cc2)n[nH]1	2.6%	-7.2%	i	-6.0%	-6.3%	6.1%
CCn1c(SCC(=O)Nc2cc(C)on2)nnc1-c1ccc(S(=O)(=O)N2CCCC2)cc1	0.6%	0.9%	i	-1.0%	1.1%	-4.8%
COc1ccc(Cl)cc1NC(=O)NN1CCN(C)CC1	13.4µM*	1.0%	·	-18.1%	-6.5%	14.1µM*
CC(=O)Nc1sc2c(c1-c1nc3ccccc3s1)CN(C(C)C)CC2	11.9µM*	7.0%	·	·	-7.3%	1.2%
SMILES	APEX1 inh	GLS inhibitor	RECQ1 inh	BLM helicase inh	PGK inhibitor	TDP1 inh
CCCN(c1ccc(OCC)cc1)S(=O)(=O)c1ccc2c(c1)CCN2C(=O)CCC(=O)O	-1.7%	6.3%	-8.2%	-2.0%	4.6%	3.1%
CC(C)C1C(=O)N(S(C)(=O)=O)[C@H]2CCN(C(=O)/C=C/CN3CCCCC3)[C@@H]12 (some centres not stated)	5.6%	·	11.5%	5.5%	·	10.8%
O=C(O)C1CCCCC1C(=O)Nc1cccc(Br)c1 (configuration not stated)	0.474µM*	10.8%	·	·	?	2.82µM*
CCOC(=O)NCCOc1ccc(Oc2ccccc2)cc1	-2.4%	·	-18.2%	-12.7%	·	-11.5%
N#Cc1nc(Nc2ccccc2)nc(NC2CCCC2)n1	-2.6%	·	-14.4%	-9.5%	·	9.7%
Cn1c2cc(Br)sc2c2cnn(Cc3ccc(F)cc3F)c(=O)c21	-5.8%	-3.7%	·	·	2.1%	1.7%
CCCCC/C=C\C\C=C/C=C/C=C/[C@@H](SCC(N)C(=O)NCC(=O)O)[C@@H](O)CCCC(=O)O (some centres not stated)	29.6%	·	-1.2%	-1.1%	·	5.0%
CCc1ccc(/C=C2/SC(=S)N(CCC(=O)Nc3cccc(C(=O)O)c3)C2=O)cc1	?	-2.0%	·	-5.2%	-6.8%	28.2µM*
CC(=O)Nc1ccc(S(=O)(=O)Oc2cccc(/C=C3\SC(N)=NC3=O)c2)cc1	2.6%	17.8µM*	-6.1%	-13.4%	6.3%	6.2%
COc1ccc(-n2c(NC(=O)c3ccco3)c(C#N)c3nc4ccccc4nc32)cc1	2.4%	6.6%	17.1%	31.6µM*	?	2.9%
Nc1nc(SCC(=O)Nc2ccc(OCc3ccccc3)cc2)n[nH]1	-2.0%	9.7%	-8.0%	-7.2%	-7.6%	70.8µM*
O=c1cc(-c2ccccc2O)oc2c(O)c(O)ccc12	3.55µM*	·	3.16µM*	-29.9%	·	·
NNC(=S)Nc1ccc(S(=O)(=O)N2CCOCC2)cc1	8.1%	4.9%	-7.9%	-5.1%	-11.6%	8.2%
O=C1C(SCCO)=C(SCCO)C(=O)c2ccccc21	?	?	?	8.91µM*	-18.2%	11.3%[56.1 µM]
O=C(NN=C1CCCC1)c1cc(O)cc(O)c1	10.6µM*	-25.0%	·	-7.3%	?	17.8µM*
O=S(=O)(c1ccc2c(c1)OCCO2)N1CCN(c2nc(-c3ccccc3)nc3ccccc23)CC1	·	·	·	·	·	0.7%
Cc1oc2c(O)c(O)ccc2c(=O)c1-c1ccccc1	18.2%	1.5%	10µM*	-6.6%	-5.8%	4.8%
CC1(OC(=O)c2ccc(Cl)nc2)C(=O)C=C2C=C3CCCN3C=C2C1=O (configuration not stated)	?	?	?	-10.3%[12.4 µM]	-17.5%	8.91µM*
Cc1ccc2c(c1C)NC(C(=O)O)C1CC=CC21 (configuration not stated)	?	?	5.01µM*	17.8µM*	?	-12.1%
NC(=O)c1ccc(N2CCN(c3ccc(O)cc3)CC2)c([N+](=O)[O-])c1	?	12.6µM*	-10.2%	-13.2%	4.9%	5.5%
COc1ccc(-c2cc(C(=O)Nc3ccc(S(=O)(=O)Nc4onc(C)c4C)cc3)c3ccccc3n2)cc1OC	19.2%	11.5%	11.7%	-7.8%	-4.8%	-2.6%
O=C1CCC/C(=N\NC(=O)c2ccc(CSc3cccc4cccnc34)cc2)C1	18.6%	18.1%	28.2µM*	-13.4%	-4.1%	8.8%
Cn1c2cc(B(O)O)sc2c2cnn(Cc3c(F)cccc3F)c(=O)c21	21.2µM*	·	·	·	·	·
CCN(CC)c1ccc(NC(=O)Nc2ccccc2)cc1	33.0%	12.6µM*	·	-1.6%	-4.6%	·
